Compound activity (PubChem)
mHTT CaM bind = inhibitors of human mutant huntingtin-calmodulin interaction | P42858 | AlphaScreen His-mHTT/GST-CaM binding, luminescence | inhibition, % at 15 µM | 3.6% of 190,000 active | AID 1671202
Pf apPOL inh = Pf-apPOL DNA polymerase inhibition; inhibition, % at 10 µM; 0.25% of 210,000 active; Recombinant Pf-apPOL, molecular beacon fluorescence, 1.5 h
A number is an active result; n = inactive; x = not tested or not shown; + = active, no number; ! = not confirmed by another sample. Only some compounds are listed: those with a hit (about 3.6% of all), similar ones and a draw of the others. Cut-off read from the data, not from the text of the source: active = inhibition above about 50%; inactive = the rest.

SMILES	mHTT CaM bind	Pf apPOL inh
CC1=NN(c2nc(-c3ccccc3)cs2)C(=O)/C1=C/c1ccc(C)s1	n	n
O=C(Nc1ccc(N2CCN(Cc3cccs3)CC2)nc1)c1cccc(F)c1	n	n
COc1ncc(C(=O)NCc2ccc(N(C)C)cc2)cn1	n	n
Cc1cccc(C(=O)N2CCN(C(=O)c3cccc(C)c3)CC2)c1	n	n
CCCC(=O)N1CCc2cn(CC)c3cccc(c23)C1	n	n
O=C(NC1CC2CC1CN2S(=O)(=O)c1ccc(C(F)(F)F)cc1)c1cccnc1 (stereo not drawn)	n	n
Cc1ccc(NC(=O)c2cccnc2-c2cccs2)c(C)c1	n	n
O=C1C=CC(=NS(=O)(=O)c2ccc(F)cc2)C=C1	50	n
Cc1cc(C)n2c(Br)c(CSc3ccc(Cl)cc3)nc2n1	n	n
CCc1cccc(NC(=O)C2CCc3nc(N4CCOCC4)ncc3C2)c1 (stereo not drawn)	n	n
O=c1nc(/C=C/c2ccc(-c3cccc(Cl)c3)o2)cc(C(F)(F)F)[nH]1	91	n
O=C(c1cc(-c2cccc(F)c2)ns1)N1CCCC1	n	n
Cc1cc(C)cc(C(=O)NCc2[nH]nc3ccccc23)c1	n	n
O=[N+]([O-])c1cc(C=Nc2ccc(F)c(Cl)c2)ccc1Cl	n	n
O=C1C(=O)N(CN2CCCCCC2)c2ccccc21	77	n
O=C(CCCOc1ccc(Cl)cc1)Nc1ccccc1F	n	n
COc1ccc(C2C(C(=O)Nc3ccc(F)c(Cl)c3)CC(=O)N2c2ccc(OC)cc2)cc1 (stereo not drawn)	100	n
CC(=O)N1CCN(CC(=O)N2N=C(c3ccccc3)CC2c2ccc(F)cc2)CC1 (stereo not drawn)	n	n
O=C(Cc1cccs1)Nc1cccc(C(=O)c2ccccc2)c1	n	n
COc1ccc(C2Oc3ccccc3C3CC(c4cccs4)=NN32)cc1O (stereo not drawn)	52.0	n
COc1ccc(-c2nc(-c3ccc(F)cc3)c[n+]3ccc4cc(OC)c(OC)cc4c23)cc1OC	77.7	x
Cc1ccc2nc(NC(=O)CN3C(=O)c4ccccc4C3=O)sc2c1	n	n
O=[N+]([O-])c1cc(C(F)(F)F)ccc1N1CCCCC1	x	n
COc1ccc([N+](=O)[O-])cc1NC(=O)C1CC(=O)NC(=N)S1 (stereo not drawn)	n	59
Cc1cc2c(=O)n(C(C)C(=O)N3CCN(c4cccc(Cl)c4)CC3)ccc2o1 (stereo not drawn)	97	n
SMILES	mHTT CaM bind	Pf apPOL inh
COc1ccccc1C1CC(c2cccc(C)c2)=NN1C(=O)CN1CCCCC1 (stereo not drawn)	n	n
Brc1ccc2c(c1)C1CC(c3cccs3)=NN1C1(CCCC1)O2 (stereo not drawn)	72	n
O=C(CN1N=C(c2ccc(Cl)cc2)CCC1=O)NCCN1CCc2ccccc2C1	52	n
COc1ccc(NC(=O)C2CC(=O)N(CCc3c[nH]c4ccc(Cl)cc34)C2)c(OC)c1 (stereo not drawn)	77	n
CCCC1=NN(c2nc3ccccc3s2)C(=O)/C1=C/N(C)C	n	n
CC(=O)C1=C(C)NC(SCC(=O)c2ccc([N+](=O)[O-])cc2)=C(C#N)C1c1ccco1 (stereo not drawn)	69	n
CC(C)c1ccc(NC(=O)C2CCc3sc(C(=O)N4CCOCC4)cc3C2)cc1 (stereo not drawn)	n	n
O=C(NC(Nc1ccc(Br)cc1)C(Cl)(Cl)Cl)c1cccc([N+](=O)[O-])c1 (stereo not drawn)	96	n
COc1ccccc1NC(=O)c1c(NCc2ccccn2)sc2c1CCCC2	50.0	n
Nc1c(Br)cc(O)c2c1C(=O)c1ccccc1C2=O	83	n
OCCN(CCO)CC(O)Cn1c2ccc(Cl)cc2c2cc(Cl)ccc21 (stereo not drawn)	100.2	n
Cn1c(=O)n(CC(=O)Nc2ccccn2)c(=O)c2ccccc21	n	n
C=CCn1c(SC/C=C(\C)Cl)nc2c1c(=O)[nH]c(=O)n2C	n	n
c1ccc2c(CCc3ccncc3)c[nH]c2c1	n	n
O=C1NN(c2cccc(Br)c2)C(=O)/C1=C/C=C/c1ccco1	n	n
O=c1c(N=Cc2cccc([N+](=O)[O-])c2)cc2[nH]c3ccccc3c2n1-c1ccccc1	97	n
CCCn1c(N2CCC(C(=O)N3CCCCC3)CC2)nc2ccccc21	n	n
CC1=CC(=O)C(C(C)C)=C/C1=N\OC(=O)c1ccc(C(C)(C)C)cc1	n	n
O=C(CC1Sc2ccccc2NC1=O)Nc1ccc(C(F)(F)F)cc1 (stereo not drawn)	n	n
Cc1cc(C)nc(NS(=O)(=O)c2ccc(NC(=O)CSc3ncn[nH]3)cc2)n1	n	62
CCS(CC1CC1(Cl)Cl)=NS(=O)(=O)c1ccc(C)cc1 (stereo not drawn)	n	n
COc1ccc(OCCCC(=O)Nc2ccc([N+](=O)[O-])cc2Br)cc1	n	n
C1CCN(C2CCN(C3CC4CCC3C4)CC2)CC1 (stereo not drawn)	n	n
Cc1cccc(NC(=O)C(C)Oc2ccc(Cl)cc2Cl)n1 (stereo not drawn)	n	n
Cc1cc(NC(=O)C(c2ccccc2)c2ccccc2)n(-c2ccccc2)n1	n	n
SMILES	mHTT CaM bind	Pf apPOL inh
Cc1cc(C)c(S(=O)(=O)NCc2ccncc2)cc1C	n	n
Cn1c(C2CCN(C(=O)C3CCCNC3)C2)nc2ccncc21 (stereo not drawn)	n	n
OC(C#CC(O)(c1ccccc1)c1ccccc1)c1cccnc1 (stereo not drawn)	n	n
COc1cc(-c2nc(C=Nc3ccc(Cl)c([N+](=O)[O-])c3)c(O)o2)cc(OC)c1OC	n	n
COc1ccc(N2C3=C(C(=O)CC2c2ccccc2)C(=O)CC(C)(C)C3)cc1 (stereo not drawn)	n	n
Cc1c(C(c2ccco2)c2c(C)n(C)n(-c3ccccc3)c2=O)c(=O)n(-c2ccccc2)n1C	n	n
Cc1cc(NS(=O)(=O)c2ccc(NC(=O)C(Cl)(Cl)Cl)cc2)nc(C)n1	n	86
Cn1ccc2c(-c3ccc(F)cc3)cc3c(c21)C1CCC3C1 (stereo not drawn)	n	n
O=C(Sc1cccc2cccnc12)c1ccc([N+](=O)[O-])cc1	100.0	n
Cc1ccc2c(c1)N/C(=C(/C=C(\Cl)[N+](=O)[O-])[N+](=O)[O-])O2	n	n
O=C(Nc1nnc(-c2ccc3c(c2)OCO3)s1)c1ccco1	n	n
CN1CCN(Cc2c(O)ccc3c2OC(=Cc2cc(Cl)cc4c2OCOC4)C3=O)CC1	n	n
Cc1cc2c(cc1C)NC(CC(=O)Nc1ccccc1C)C(=O)N2 (stereo not drawn)	n	n
O=C1OC(c2ccc(Cl)cc2)=N/C1=C/c1ccc2c(c1)OCO2	n	n
CCN(CC)c1ccc(C2N(c3cc(Cl)ccc3OC)C(=O)C3CCCN32)cc1 (stereo not drawn)	75	n
CC1(C)CC(=O)C2=C(C1)N(c1cccc(C(F)(F)F)c1)C(N)=C(C#N)C2c1cccs1 (stereo not drawn)	67	n
O=C1C(N2CCOCC2)CCCN1Cc1cccc(Cl)c1 (stereo not drawn)	n	n
O=C(c1c(F)cccc1F)N1CCC2(CC1)NC(=O)N(Cc1ccc(Cl)cc1)C2=O	n	n
O=C1CCC[C@@H]2[C@@H](Cc3ccccc3)[C@@H](Nc3ccccc3)C[C@@H]3CCN1[C@@H]32	70	n
Nc1ccc(CCc2nc3ccc(N)cc3[nH]2)cc1	n	n
CC(NC(=O)CCN1N=C(c2ccccc2)CCC1=O)c1ccccc1 (stereo not drawn)	n	n
CC1=NN(c2cc(Cl)ccc2Cl)C(=O)/C1=C/c1cccn1-c1ccc(S(N)(=O)=O)cc1	63	n
CCOc1ccccc1NS(=O)(=O)c1ccc2[nH]c3c(c2c1)CCCCC3	n	n
Clc1ccccc1C1CC(c2ccccc2)Nc2nnnn21 (stereo not drawn)	n	n
COc1ccccc1NC(=O)CN1CCC2(CC1)N=C(c1ccc(Cl)cc1)C(=O)N2	n	n
C=CCOc1ccc(/C=C2/C(=O)N(c3ccc(Cl)c(Cl)c3)N=C2C)cc1OC	n	n
CC1=C(C)CC2C(=O)C3=C(C(=O)C2C1)C1c2ccccc2C3c2ccccc21 (stereo not drawn)	61	n
